Common to all, as to assay: Primary qHTS to identify gynecologic anti-cancer compounds using libraries of approved drugs and bioactive compounds (AID 1345084); further: nearly all actives have a fitted effect of over 55% in size
A general note: qHTS replaces the single test concentration by a dilution series.

One experiment concerns C33A. The note with it: Gynecologic cancer cell panel viability, ATPlite luminescence, 48 h; series mostly up to 57.5 µM. The essentials: (§1)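 Cells, 1,000 per well, plated 16 h, then exposed 48 h at 37 C to compounds. Viability by ATPlite luminescence after 15 min at room temperature.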
Another experiment concerns CAOV3. The note with it: Gynecologic cancer cell panel viability, ATPlite luminescence, 48 h; series mostly up to 57.5 µM. The essentials:
as §1
(In general: In ATP-based viability assays light output follows the ATP content of the culture.)

In another experiment the test system is CASKI. The note with it: Gynecologic cancer cell panel viability, ATPlite luminescence, 48 h; series mostly up to 57.5 µM. The gist of the method: as §1
Another experiment deals with Es-2. The following applies: Gynecologic cancer cell panel viability, ATPlite luminescence, 48 h; series mostly up to 57.5 µM. The gist of the method:
as §1

For another experiment, the system named is HeLa. The note with it: Gynecologic cancer cell panel viability, ATPlite luminescence, 48 h; series mostly up to 57.5 µM. The essentials:
as §1

The subject of a further experiment is Hek293T. The following applies: Gynecologic cancer cell panel viability, ATPlite luminescence, 48 h, control line for the selectivity index; series mostly up to 57.5 µM. The gist of the method: as §1
A further experiment concerns JEG-3. The note with it: Gynecologic cancer cell panel viability, ATPlite luminescence, 48 h; series mostly up to 57.5 µM. The essentials: as §1
Another experiment has as its system OV90. The following applies: Gynecologic cancer cell panel viability, ATPlite luminescence, 48 h; series mostly up to 57.5 µM. The essentials:
as §1

Another experiment has as its system PA-1. The following applies: Gynecologic cancer cell panel viability, ATPlite luminescence, 48 h; series mostly up to 57.5 µM. The gist of the method: as §1
Another experiment deals with SKOV3. The following applies: Gynecologic cancer cell panel viability, ATPlite luminescence, 48 h; series mostly up to 57.5 µM. The essentials: as §1
The next experiment concerns Tov112D. The note with it: Gynecologic cancer cell panel viability, ATPlite luminescence, 48 h; series mostly up to 57.5 µM. The gist of the method:
as §1

The subject of another experiment is Tov-21-G. The note with it: Gynecologic cancer cell panel viability, ATPlite luminescence, 48 h; series mostly up to 57.5 µM. The gist of the method: as §1

Records with an inconclusive call do not appear. Values without a mark were called inactive. The source made the active and inactive calls. The call rests on the fitted dose curve; in most records, active means well fitted cell-killing curve with a large enough effect; inconclusive means small, poorly fitted or top-dose-only effect, or effect the other way; inactive means flat fitted curve, though single readings scatter.
On the % scale 0 is the no-effect control and ±100 the full control effect; potency means the concentration at half of the fitted maximal effect.

In the case of `COc1cc2ncnc(Nc3ccc(O)cc3)c2cc1OC`, the Potency result in the experiment with C33A, in the experiment on CAOV3, in the experiment on CASKI, in the experiment on Es-2, in the experiment on HeLa and with Hek293T was “inactive” throughout. For the same compound, the Potency entry in the experiment with JEG-3, in the experiment on OV90, in the experiment with PA-1, with SKOV3 and with Tov112D was “inactive” throughout.
For `Cc1ccccc1CN1C2=NCCN2C(=O)C2=C1CCN(Cc1ccccc1)C2`, the Potency entry in the experiment on C33A, in the experiment on CAOV3, in the experiment on CASKI, with Es-2, in the experiment with HeLa and in the experiment on Hek293T was “inactive” in each case. In addition, the Potency result with JEG-3, in the experiment with OV90, with PA-1, with Tov-21-G and in the experiment with Tov112D was “inactive” throughout.
As for `COC(=O)C(C)C1CCC2(C)C(=O)C=CC(C)(O)C2C1O` (configuration not stated), the Potency entry in the experiment on C33A, with CAOV3, in the experiment on CASKI, with Es-2, with HeLa and with Hek293T was “inactive” in each case. For the same compound, the Potency result with JEG-3, in the experiment on OV90, in the experiment with PA-1, in the experiment on Tov-21-G and in the experiment with Tov112D was “inactive” in each case.
For the compound `C[C@H](O)[C@H](O)/C=C/c1cccc(O)c1CO`, the Potency entry with C33A, in the experiment on CAOV3, in the experiment on CASKI, with Es-2, with HeLa and with Hek293T was “inactive” throughout. Moreover, the Potency entry with JEG-3, in the experiment with OV90, in the experiment with PA-1, in the experiment on SKOV3, in the experiment on Tov-21-G and with Tov112D was “inactive” each time.
Take `OCC(CO[C@@H]1O[C@H](CO)[C@@H](O)[C@H](O)[C@H]1O)c1ccc2c(c1)OCO2` (some centres not stated): the Potency entry in the experiment on C33A, in the experiment on CAOV3, with CASKI, in the experiment with Es-2, with HeLa and in the experiment on Hek293T was “inactive” in each case. Moreover, the Potency result in the experiment with JEG-3, in the experiment with OV90, in the experiment with PA-1, in the experiment on Tov-21-G and in the experiment on Tov112D was “inactive” each time.
As to `CCOc1cc(CC(=O)NC(CC(C)C)c2ccccc2N2CCCCC2)ccc1C(=O)O` (configuration not stated), the Potency result in the experiment on C33A, with CAOV3, with CASKI, in the experiment on Es-2, in the experiment on HeLa and with Hek293T was “inactive” each time. Further, the Potency entry with JEG-3, with OV90, with PA-1, with Tov-21-G and in the experiment with Tov112D was “inactive” throughout.
Consider `CCCC1(c2ccccc2)NC(=O)N(CC(=O)N(C)Cc2c(F)cccc2Cl)C1=O` (configuration not stated), for which the Potency result with C33A, with CAOV3, in the experiment with CASKI, in the experiment with Es-2, in the experiment on HeLa and in the experiment with Hek293T was “inactive” each time. Also, the Potency entry with JEG-3, with OV90, with PA-1, in the experiment on Tov-21-G and in the experiment with Tov112D was “inactive” throughout.
`COC1C(=O)CCC2(CO2)C1(O)C1(C)OC1CC=C(C)C` (configuration not stated): the Potency entry in the experiment with C33A, in the experiment on CAOV3, in the experiment with CASKI, in the experiment on Es-2, in the experiment on HeLa and in the experiment on Hek293T was “inactive” throughout. In addition, the Potency entry in the experiment on JEG-3, in the experiment with OV90, in the experiment with PA-1, in the experiment on SKOV3 and with Tov112D was “inactive” throughout.
As for `COc1ccc(C2=N[C@@H](c3ccc(Cl)cc3)[C@@H](c3ccc(Cl)cc3)N2C(=O)N2CCNC(=O)C2)c(OC(C)C)c1`, the Potency result in the experiment with C33A, in the experiment with CAOV3, with CASKI, in the experiment with Es-2, with HeLa and with Hek293T was “inactive” in each case. Further, the Potency entry in the experiment on JEG-3, in the experiment with OV90, in the experiment with SKOV3 and with Tov112D was “inactive” each time. Further, the Potency in the experiment on PA-1 is 14.1 µM (active).
For the compound `C=CC1C(OC2OC(CO)C(O)C(O)C2O)OC=C(C(=O)OC)C1CC1CC(=O)CC(CCc2ccc(O)cc2)O1` (configuration not stated), the Potency entry in the experiment on C33A, in the experiment with CAOV3, in the experiment on CASKI, with Es-2, in the experiment with HeLa and in the experiment with Hek293T was “inactive” in each case. Also, the Potency entry with JEG-3, in the experiment on OV90, in the experiment with PA-1, with SKOV3 and in the experiment on Tov112D was “inactive” each time.
Take `CC(C)=CCC[C@](C)(O[C@@H]1O[C@H](CO[C@@H]2O[C@H](CO)[C@@H](O)[C@H](O)[C@H]2O)[C@@H](O)[C@H](O)[C@H]1O)C1CC[C@]2(C)[C@@H]1[C@H](O)CC1[C@@]3(C)CC[C@H](O[C@@H]4O[C@H](CO)[C@@H](O)[C@H](O)[C@H]4O[C@@H]4O[C@H](CO)[C@@H](O)[C@H](O)[C@H]4O)C(C)(C)[C@@H]3CC[C@]12C` (some centres not stated): the activity change, negative = cytotoxicity is 0.112% [at 11.6 µM] in the experiment with C33A; 10.1% [at 11.6 µM] in the experiment on CAOV3; 27.8% [at 11.6 µM] with CASKI; -0.241% [at 11.6 µM] in the experiment with Es-2; -0.531% [at 11.6 µM] in the experiment on HeLa; -3.2% [at 11.6 µM] with Hek293T. Moreover, the activity change, negative = cytotoxicity in the experiment on JEG-3 was -5.88% [at 11.6 µM]; in the experiment on OV90, 2.46% [at 11.6 µM]; with PA-1 it was 0.278% [at 11.6 µM]; in the experiment on Tov-21-G, 1.55% [at 11.6 µM]; in the experiment with Tov112D, 0.741% [at 11.6 µM].
For the compound `COc1nc2sc(C(=O)NC3CC3)c(N)c2c(C)c1Cl`, the Potency entry with C33A, in the experiment on CAOV3, with CASKI, in the experiment on Es-2, in the experiment with HeLa and in the experiment with Hek293T was “inactive” throughout. Besides, the Potency result with JEG-3, in the experiment with OV90, in the experiment with PA-1, in the experiment on Tov-21-G and in the experiment with Tov112D was “inactive” each time.
As for `COc1ccc([C@@H]2OC[C@H]3[C@@H]2CO[C@@H]3c2ccc(OC3OC(CO)C(O)C(O)C3O)c(OC)c2)cc1OC` (some centres not stated), the Potency result with C33A, in the experiment with CAOV3, in the experiment with CASKI, in the experiment on Es-2, in the experiment with HeLa and with Hek293T was “inactive” each time. Further, the Potency entry with JEG-3, in the experiment with OV90, with PA-1, in the experiment on Tov-21-G and in the experiment on Tov112D was “inactive” throughout.
For `C=C[C@@](C)(O)CC/C=C(\C)C(=O)O[C@@H]1[C@@H]2O[C@]2(C)[C@H]2[C@H](O[C@@H]3O[C@H](CO)[C@@H](O)[C@H](O)[C@H]3O)OC=C[C@@]12O`, the Potency result with C33A, in the experiment with CAOV3, in the experiment on CASKI, with Es-2, in the experiment with HeLa and in the experiment on Hek293T was “inactive” throughout. The Potency entry with JEG-3, in the experiment with OV90, with PA-1, in the experiment with Tov-21-G and in the experiment with Tov112D was “inactive” in each case.
Turning to `CC1=CCC(C(C)(C)O[C@@H]2O[C@H](CO[C@@H]3O[C@@H](C)[C@H](O)[C@@H](O)[C@H]3O)[C@@H](O)[C@H](O)[C@H]2O)CC1` (some centres not stated), the Potency result with C33A, in the experiment on CAOV3, in the experiment with CASKI, in the experiment with Es-2, in the experiment on HeLa and with Hek293T was “inactive” each time. Moreover, the Potency entry in the experiment on JEG-3, in the experiment with OV90, in the experiment on PA-1, in the experiment with Tov-21-G and with Tov112D was “inactive” each time.
As to `Cc1c(C(=O)Nc2ccc(N3CC(C)OC(C)C3)nc2)cccc1-c1ccc(OC(F)(F)F)cc1` (configuration not stated), the Potency result with C33A, with CAOV3, in the experiment on CASKI, in the experiment on Es-2, with HeLa and in the experiment on Hek293T was “inactive” each time. The Potency entry with JEG-3, with OV90, in the experiment on PA-1, in the experiment with Tov-21-G and in the experiment with Tov112D was “inactive” in each case.

(Values after PubChem BioAssay (NCATS).)
